Rows were chosen to be rich in hits. Some 21% of all compounds tested hit in one or more screens of this group.
RORgamma inh = qHTS for inhibitors of ROR gamma transcriptional activity. Nuclear receptor ROR-gamma (Mus musculus), P51450. Drosophila S2 Gal4-RORgamma UAS-luciferase reporter, 20 h. Potency, µM (titrated, usually from 53.6 µM), usual class: inhibitors. 310,000 tested, 5.4% active; further: nearly all actives have a fitted effect of over 60% in size
Target sequence (P51450 whole entry, looked up, the tested form may be a part): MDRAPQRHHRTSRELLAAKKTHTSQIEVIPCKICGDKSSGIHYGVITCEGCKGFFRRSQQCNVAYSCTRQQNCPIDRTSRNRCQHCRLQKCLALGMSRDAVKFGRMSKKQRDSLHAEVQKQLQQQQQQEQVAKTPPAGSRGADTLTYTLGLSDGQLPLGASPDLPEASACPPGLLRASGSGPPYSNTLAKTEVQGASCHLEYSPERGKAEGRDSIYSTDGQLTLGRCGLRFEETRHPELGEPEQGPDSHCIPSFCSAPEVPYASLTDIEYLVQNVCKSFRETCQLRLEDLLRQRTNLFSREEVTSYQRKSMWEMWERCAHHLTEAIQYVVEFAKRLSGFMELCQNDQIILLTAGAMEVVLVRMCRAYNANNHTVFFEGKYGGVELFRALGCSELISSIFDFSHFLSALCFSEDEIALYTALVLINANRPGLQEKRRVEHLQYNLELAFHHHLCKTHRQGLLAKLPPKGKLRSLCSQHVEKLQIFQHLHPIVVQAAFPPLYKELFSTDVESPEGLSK
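Luciferase reporter read in Schneider cells carrying Gal4-RORγ (mouse) and UAS-Photinus luciferase; cells given compound 1 h before 700 uM copper sulfate induction, then incubated 20 h at ambient temperature.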
IL-1B inflam inh = qHTS for Inhibitors of Inflammasome Signaling: IL-1-beta AlphaLISA Primary Screen; 360,000 tested, 4.7% active; activity change, % at 57.5 µM; THP-1 LPS/ATP IL-1B secretion, AlphaLISA, 16 h; hits give low values; in the data active means activity change below about -50%; inconclusive means mostly about -30% to -49%
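Secreted IL-1B measured by AlphaLISA bead assay after 16 h compound exposure of THP-1 cells; compounds (final up to 57.5 uM) added 1 h before LPS (250 ng/mL) and ATP (1.25 mM) stimulation; lower signal means less secretion.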
ELG1 DNA repair = qHTS screen for small molecules that inhibit ELG1-dependent DNA repair in human embryonic kidney (HEK293T) cells expressing luciferase-tagged ELG1; HEK293T ELG1-luciferase reporter, luminescence, 16 h; DNA damage induced by 5-fluorouridine; Potency, µM (highest dose often 46.1 µM), actives largely listed as inhibitors; 330,000 tested, 2.3% active; AID 504467, 2011; further: nearly all actives have a fitted effect of over 55% in size
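Step one: seed 2,000 cells per well. Step two: pin-transfer compound or DMSO alongside 5-fluorouridine. Step three: incubate 16 hr, 37 °C, 5% CO2. Step four: add ONE-Glo, wait 30 min, read luminescence.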
DT40 TDP1 CPT = qHTS for Inhibitors of human tyrosyl-DNA phosphodiesterase 1 (TDP1): qHTS in cells in presence of CPT. Potency, µM (top dose mostly 46.2 µM), most hits filed as inhibitors. 420,000 tested, 12% active. chicken DT40 Tdp1-/-;hTDP1 cells + 20 nM CPT, ATP luminescence, 48 h; further: nearly all actives have a fitted effect of over 55% in size
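Chicken DT40 Tdp1-/- cells stably complemented with human TDP1 were seeded at 400 cells/well in medium containing 20 nM camptothecin, exposed to pin-transferred compounds, and grown at 37 °C for at least 48 hr. Viability was read as ATP luminescence.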
VP16 counter = VP16 counterscreen qHTS for inhibitors of ROR gamma transcriptional activity; Potency, µM (series often up to 53.6 µM), usual class: inhibitors; Drosophila S2 Gal4-VP16 UAS-luciferase, luminescence, 20 h; 310,000 tested, 3.5% active;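 further: Gal4-VP16 expression switched on by copper sulfate through the metallothionein promoter; nearly all actives have a fitted effect of over 50% in size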
DT40 TDP1 no CPT = qHTS for Inhibitors of human tyrosyl-DNA phosphodiesterase 1 (TDP1): qHTS in cells in absence of CPT. DT40 Tdp1-/- hTDP1 cells, no CPT, ATP luminescence, 48 h. Potency, µM (doses to about 46.2 µM), most hits filed as inhibitors. 420,000 tested, 15% active; further: nearly all actives have a fitted effect of over 55% in size
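Readout: luminescence from CellTiter-Glo after 30 min in the dark at RT. Cells: DT40 Tdp1-/- with stable hTDP1, 400/well. Exposure: compounds alone, ≥48 hr, 37 °C.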
A number is an active result; - = inactive; ? = inconclusive; . = no result shown; [ ] = another dose, or the depositor's remark. Unless noted, the call rests on the fitted dose curve; in most records, active means well fitted curve in the direction sought with a large enough effect; inconclusive means small, poorly fitted or top-dose-only effect, or another doubt; inactive means no such curve, though single readings can be large; an effect the other way counts as inactive or inconclusive.

SMILES	RORgamma inh	IL-1B inflam inh	ELG1 DNA repair	DT40 TDP1 CPT	VP16 counter	DT40 TDP1 no CPT
O=C(NCc1ccc(F)cc1)C1CCCN(c2nc3ccsc3c(=O)s2)C1 (stereo not drawn)	-	-	-	-	-	-
Cc1nn(-c2ccc(N3CCOCC3)nn2)c(C)c1CCC(=O)Nc1ccc(F)cc1	-	-	-	-	-	16µM
O=C(CCC1N=C2c3ccccc3N=C(SCc3ccccc3F)N2C1=O)NCc1ccc(F)cc1 (stereo not drawn)	.	.	.	?	.	26µM
CC1=NN(c2ccccc2)C(=O)/C1=C\c1cn(CCC#N)nc1-c1ccc(Cl)cc1	-	-85.2	-	?	-	?
O=c1[nH]c2cc([N+](=O)[O-])ccc2c2ccc([N+](=O)[O-])cc12	.	-	.	9.2µM	.	14.6µM
CCCCCc1c(C)nc(Nc2nc(C)c3cc(OC)ccc3n2)[nH]c1=O	-	-	?	13µM	-	16µM
COC(=O)c1ccc(N2CCN(C)CC2)c(NC(=O)c2sc3ccccc3c2Cl)c1	.	-	.	23µM	.	16µM
CC1(Cc2ccc(Cl)s2)C(=O)Nc2c(Cl)ccc(Cl)c21 (stereo not drawn)	.	-	.	?	.	?
CN(C(=O)COC(=O)c1ccccc1OCc1ccc(F)cc1)C1CCS(=O)(=O)C1 (stereo not drawn)	.	-	-	-	.	-
Cc1ccc(CNC(=O)c2ccc3nc4[nH]c5ccccc5c4nc3c2)cc1	?	.	-	.	7.1µM	.
CC1CCCN(C2=NC(=O)/C(=C/c3cn(-c4ccccc4)nc3-c3cccc(S(=O)(=O)N(C)C)c3)S2)C1 (stereo not drawn)	-	-	?	16µM	-	12µM
CSCC[C@H](N)C(=O)NC[C@H]1CC[C@H](C(=O)N[C@@H](Cc2ccccc2)C(=O)O)CC1	-	-	-	-	-	-
COC(OC)[C@@H](C)[C@H](OC)[C@@H](C)[C@H](OC)c1ccccc1	-[10 µM]	.	.	.	-[10 µM]	.
O=C(/C=C/c1ccccc1)NC(NC(=S)Nc1cccc(O)c1)C(Cl)(Cl)Cl (stereo not drawn)	-	-116.7	?	?	?	18.4µM
Cc1csc(N/N=C\c2cccnc2)n1	-	-	?	2.91µM	-	5.17µM
Cc1ccc(-n2nc(CO)c(C(=O)NCCCCc3ccccc3)n2)cc1	.	.	.	-	.	?
CCOc1cc(NC(=S)NCC2CCCO2)c(OCC)cc1NC(=O)c1ccc(C)cc1 (stereo not drawn)	3.2µM	-	-	-	4µM	-
CCOC(Cn1c(-c2ccc(OC)cc2)nc2ccccc21)OCC	?	-	-	23µM	-	16µM
COc1ccc(NC(=O)CCCc2nc3ccccc3c(=O)[nH]2)cc1Cl	.	-	-	?	.	?
CCCCCC(=O)Nc1cccc(C2=NOC3(C2)C[C@H](C(N)=O)N(C(=O)COc2ccc(Cl)cc2)C3)c1 (stereo partly drawn)	?	?	7.3µM	?	-	?
Cc1ccc(-c2ccc(=O)n(CC(=O)Nc3ccc(C(C)C)cc3)n2)cc1	.	.	.	-	.	-
Nc1ccn(Cc2ccccc2)n1	-	-	-	-	-	-
C=Cc1ccc(Cn2ccn(-c3ccc(F)c(F)c3)c(=O)c2=O)cc1	.	.	.	-	.	-
CCCCC/C=C\C/C=C\C/C=C\CCCCC(N)=O	-	.	.	.	-	.
CCC(c1nnnn1-c1ccc2c(c1)OCCO2)N1CCN(c2ccc(C)cc2)CC1 (stereo not drawn)	.	-	.	?	.	?
SMILES	RORgamma inh	IL-1B inflam inh	ELG1 DNA repair	DT40 TDP1 CPT	VP16 counter	DT40 TDP1 no CPT
CCc1ccc(N(CC(=O)N2CCOCC2)S(C)(=O)=O)cc1	-	-	-	-	-	-
O=C(Nc1ncnc2sc3c(c12)CCCCC3)c1ccc(F)cc1	7.1µM	-	?	?	13µM	?
COc1ccc2sc(-c3ccc(S(C)(=O)=O)cc3)c(C#CCO)c2c1	.	-55	?	15µM	.	21µM
Cc1cc(C(=O)OCC(=O)N2CC(C)OC(C)C2)c(C)n1-c1ccccc1 (stereo not drawn)	.	-	-	?	.	?
CCOC(=O)[C@H]1[C@H]2COc3ccc(Br)cc3[C@@H]2N2C(=O)CN(Cc3ccccc3)C(=O)[C@@]12C	.	-	-	?	.	26µM
Cc1c(CNC2CCCCC2)c(C(=O)O)c(C)n1Cc1ccccc1F	.	.	.	-	.	-
COc1cc(OC)cc(C(=O)N2CCN(S(=O)(=O)c3ccc4c(c3)OCCO4)CC2)c1	.	-	.	-	.	?
O=C(NCCCn1ccnc1)c1ccc(Br)o1	-	-	-	-	-	-
Cc1ccc2nc(Nc3nc(CSc4nnnn4-c4ccccc4)cc(=O)[nH]3)nc(C)c2c1	-	-	-	-	-	-
CN(Cc1cccc2ncccc12)C(=O)c1cnn(-c2ncc3c(n2)-c2ccccc2CC3)c1C1CC1	.	.	.	?	.	16.4µM
Cc1ccc(-n2nc(CO)c(C(=O)NC(C)CCCc3ccccc3)n2)cc1 (stereo not drawn)	.	.	.	?	.	20.6µM
CC(C)c1ccc(CNc2ncccn2)cc1	-	-	?	-	-	-
COC(=O)C1=C(C(=O)OC)[N+]2=C3N(C(=O)NC2(C)C)[C@H](CO)C[C@@]32c3ccccc3N(Cc3ccccc3)[C@@H]12	.	-	.	-	.	?
Clc1ccccc1-c1cnc2sc(NCc3ccc4c(c3)OCO4)nn12	.	-	.	?	.	15µM
CCCOc1ccc(-c2nn(-c3ccccc3)cc2/C=C2\SC(N)=NC2=O)cc1	-	-	-	-	-	-
COc1ccc(C[C@@H](NS(=O)(=O)c2ccc(C(=O)O)cc2)C(=O)O)cc1	-	.	.	.	-	.
CCOP(=O)(OCC)c1nc(-c2ccccc2)oc1N1CCCCC1	-	-	-	21µM	-	16µM
O=C(O)c1ccccc1C(=O)NNc1ccc(Cl)cc1Cl	-	-	-	-	-	-
COc1ccccc1OCCCn1cc(C#N)c2ccccc21	?	-	-	-	?	?
Cc1cc(C)c2c(n1)nn1c(NCCCN3CCOCC3)cc(C)nc21	.	-	.	-	.	-
O=C(CSc1nnnn1-c1ccc(F)cc1)NNC(=O)c1ccco1	-	-	-	-	-	-
COc1cccc(N2CC(C(=O)Nc3ccc(C(=O)OC(C)C)cc3)CC2=O)c1 (stereo not drawn)	?	-	?	?	-	?
COc1ccc(OC)c(CNC(=O)Cc2ccc(NC(=O)N3CCCCc4ccccc43)cc2)c1	.	.	.	11.6µM	.	9.2µM
CC1CC=CC2C1C(=O)N(Cc1ccccc1)C2c1ccc(Br)cc1F (stereo not drawn)	-	.	.	.	-	.

High-throughput results (PubChem)
